What all share (settings): primary human HUVEC with PBMC; actives raise or lower the signal
Test [1] in a line: BSK_LPS_PGE2: BioMAP Diversity Plus: LPS Assay for Prostaglandin E2 (PGE2) Biomarker Activity (AID 2283082).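 On AC50: secreted prostaglandin E2 measured by ELISA in LPS-stimulated co-culture.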 The procedure, abridged:
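Primary human endothelial cells and blood mononuclear cells, co-cultured with LPS, receive test chemical; PGE2 ELISA follows at 24 h, with SRB-stained parallel cultures flagging cytotoxicity.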

Read-out in test [2]: Macrophage colony-stimulating factor (MCSF), CSF1 (gene 1435)
The experiment in a line: BSK_LPS_MCSF: BioMAP Diversity Plus: LPS Assay for Macrophage colony-stimulating factor (MCSF) Biomarker Activity (AID 2283083). The procedure, abridged:
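Bidirectional fit versus DMSO of ELISA-measured M-CSF in co-cultured human umbilical vein endothelial cells and PBMC, sampled 24 h after dosing.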

Read-out in test [3]: Tissue Factor, F3 (gene 2152)
In words: BSK_LPS_TissueFactor: BioMAP Diversity Plus: LPS Assay for Tissue Factor Biomarker Activity (AID 2283084). The procedure, abridged: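 Read-out: CD142 ELISA, 24 h. System: LPS-driven human endothelial/PBMC co-culture. Analysis: up- or down-signal fitted against DMSO.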

Read-out in test [4]: Tumor necrosis factor (Homo sapiens) (UniProt P01375)
In words: BSK_LPS_TNFa: BioMAP Diversity Plus: LPS Assay for Tumour Necrosis Factor alpha (TNFa) Biomarker Activity (AID 2283085).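 On AC50: TNFa protein level quantified by ELISA in the co-culture.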 The procedure, abridged:
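ELISA-based TNFa endpoint in a human endothelial–PBMC co-culture sampled 24 h post-exposure. Curves were fitted in both directions using DMSO as baseline of activity.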

Read-out in test [5]: Vascular cell adhesion molecule 1 (VCAM1), VCAM1 (gene 7412)
The experiment in a line: BSK_LPS_VCAM1: BioMAP Diversity Plus: LPS Assay for Vascular cell adhesion molecule 1 (VCAM1) Biomarker Activity (AID 2283086). The procedure, abridged:
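Measured by ELISA: VCAM-1 in LPS-activated HUVEC/PBMC co-cultures 24 h after treatment. Values reflect bidirectional fitting with DMSO as baseline.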

Read-out in the next test: CD38, CD38 (gene 952)
The experiment in a line: BSK_SAg_CD38: BioMAP Diversity Plus: SAg Assay for CD38 Biomarker Activity (AID 2283087). The procedure, abridged:
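Measures CD38 on a human endothelial/PBMC co-culture driven by SEB and TSST-1, 24 h after compound exposure, using ELISA with fluorescence detection; DMSO defines baseline for bidirectional curve fitting.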

Read-out in another test: CD40, CD40 (gene 958)
In words: BSK_SAg_CD40: BioMAP Diversity Plus: SAg Assay for CD40 Biomarker Activity (AID 2283088). The procedure, abridged: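 Endpoint derived by fitting increases or decreases versus DMSO controls. CD40 is detected by fluorescence ELISA in a human vascular co-culture of endothelium and PBMC at 24 h.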

Read-out in another test: CD69, CD69 (gene 969)
In words: BSK_SAg_CD69: BioMAP Diversity Plus: SAg Assay for CD69 Biomarker Activity (AID 2283089).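 On AC50: cell surface CD69 protein quantified by ELISA with fluorescence detection.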 The procedure, abridged:
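Endothelial/PBMC co-culture; chemical added; 24 h incubation; CD69 ELISA with fluorescence detection; bidirectional fit vs DMSO.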

Read-out in test [6]: Monocyte Chemoattractant Protein-1 (MCP1), CCL2 (gene 6347)
The experiment in a line: BSK_SAg_MCP1: BioMAP Diversity Plus: SAg Assay for Monocyte Chemoattractant Protein-1 (MCP1) Biomarker Activity (AID 2283090). The procedure, abridged:
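Values derive from bidirectional fitting of ELISA-measured MCP1 against DMSO controls. Readings were taken 24 h after dosing human vascular endothelial cells co-cultured with peripheral blood mononuclear cells under superantigen stimulation.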

Read-out in test [7]: E-selectin (Homo sapiens) (UniProt P16581)
In words: BSK_SAg_Eselectin: BioMAP Diversity Plus: SAg Assay for Eselectin Biomarker Activity (AID 2283091). The procedure, abridged: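 Endpoint values derive from bidirectional fitting relative to DMSO, using ELISA-measured E-selectin in a human vascular co-culture (umbilical vein endothelium plus PBMC) sampled 24 h after dosing.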

SMILES strings stand for the structures. Activity calls are given as the source filed them. How the source made its calls: active means hit-call score of the fitted dose curve at least 0.9, where 1 is the maximum; inactive means score below 0.9.

Chain of E-selectin (Homo sapiens) (P16581 whole entry, looked up): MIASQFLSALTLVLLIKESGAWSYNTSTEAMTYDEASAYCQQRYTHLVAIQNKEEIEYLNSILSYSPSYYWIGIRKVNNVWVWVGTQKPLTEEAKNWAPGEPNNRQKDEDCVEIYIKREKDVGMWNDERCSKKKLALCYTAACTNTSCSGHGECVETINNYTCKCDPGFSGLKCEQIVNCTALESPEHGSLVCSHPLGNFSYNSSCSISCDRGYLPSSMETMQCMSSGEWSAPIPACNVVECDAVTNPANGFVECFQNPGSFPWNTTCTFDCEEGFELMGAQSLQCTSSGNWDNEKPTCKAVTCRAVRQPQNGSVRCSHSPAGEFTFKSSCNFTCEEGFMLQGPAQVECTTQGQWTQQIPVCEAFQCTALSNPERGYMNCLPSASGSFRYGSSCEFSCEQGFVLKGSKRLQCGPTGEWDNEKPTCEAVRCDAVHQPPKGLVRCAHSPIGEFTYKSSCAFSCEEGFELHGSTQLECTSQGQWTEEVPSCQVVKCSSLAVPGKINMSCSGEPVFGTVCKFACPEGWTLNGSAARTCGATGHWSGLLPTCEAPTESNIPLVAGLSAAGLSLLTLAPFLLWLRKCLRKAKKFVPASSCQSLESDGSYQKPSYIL
Chain of Tumor necrosis factor (Homo sapiens) (P01375 whole entry, looked up): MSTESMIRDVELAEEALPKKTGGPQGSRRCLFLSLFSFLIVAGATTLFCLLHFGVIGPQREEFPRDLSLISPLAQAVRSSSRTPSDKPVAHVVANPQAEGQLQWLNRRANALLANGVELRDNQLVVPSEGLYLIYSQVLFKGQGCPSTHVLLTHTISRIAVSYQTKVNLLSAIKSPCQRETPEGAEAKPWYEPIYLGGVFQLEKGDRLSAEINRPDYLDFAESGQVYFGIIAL

As usually defined, the AC50 is the concentration giving half of the maximal activity seen. As for `CN(C)C(=O)Nc1ccc(Cl)c(Cl)c1`, the AC50 in [1] is 7.82 µM (active). Moreover, the outcome is “inactive” in test [2]; “inactive” in test [3]; “inactive” in test [4]; “inactive” in test [5]; “inactive” in the test with CD38, CD38 (gene 952); “inactive” with CD40, CD40 (gene 958). Further, the outcome is “inactive” in the test with CD69, CD69 (gene 969); “inactive” in [6]; “inactive” in [7].
`CCCN(CCC)C(=O)SCC`: the outcome in test [1] is “inactive”; in [2] it was “inactive”; in test [3], “inactive”; in test [4], “inactive”; in [5], “inactive”; with CD38, CD38 (gene 952) it was “inactive”. In addition, the outcome with CD40, CD40 (gene 958) is “inactive”; with CD69, CD69 (gene 969), “inactive”; in [6], “inactive”; in [7] it was “inactive”.
Consider `CC(=O)S[C@@H]1CC2=CC(=O)CC[C@]2(C)[C@H]2CC[C@@]3(C)[C@@H](CC[C@@]34CCC(=O)O4)[C@H]12`, for which the AC50 in test [1] is 15.6 µM (active); in [2] it was 22 µM (active); in test [3] it was 20 µM (active); in test [4], 13.9 µM (active); in [5], 29.7 µM (active); in the test with CD38, CD38 (gene 952) it was 19.3 µM (active). Further, the AC50 with CD40, CD40 (gene 958) was 20 µM (active); with CD69, CD69 (gene 969), 13.9 µM (active); in test [6] it was 17.2 µM (active); in test [7] it was 14.9 µM (active).
For `O=C(Nc1ccc([N+](=O)[O-])cc1Cl)c1cc(Cl)ccc1O`, the AC50 in test [1] was 0.178 µM (active); in [2], 0.148 µM (active); in test [4], 0.583 µM (active); in test [5] it was 0.175 µM (active); with CD38, CD38 (gene 952), 0.148 µM (active); with CD40, CD40 (gene 958) it was 0.17 µM (active). The AC50 with CD69, CD69 (gene 969) is 0.335 µM (active); in [6], 0.148 µM (active); in test [7], 0.148 µM (active). For the same compound, in [3], the result was inactive.
For `CCCN(CCC)c1c([N+](=O)[O-])cc(C(F)(F)F)c(N)c1[N+](=O)[O-]`, the outcome is “inactive” in test [1]; “inactive” in test [3]; “inactive” with CD38, CD38 (gene 952); “inactive” with CD69, CD69 (gene 969). Besides, the AC50 in test [2] is 20 µM (active); in test [4], 30.2 µM (active); in [5], 30.7 µM (active); with CD40, CD40 (gene 958), 28.9 µM (active); in test [6], 31 µM (active); in [7] it was 29.3 µM (active).
On to `CCCCCOC(=O)COc1cc(N2C(=O)C3=C(CCCC3)C2=O)c(F)cc1Cl`, for which the outcome in test [1] was “inactive”; in test [2], “inactive”; with CD38, CD38 (gene 952), “inactive”; in the test with CD69, CD69 (gene 969), “inactive”; in test [6], “inactive”. The AC50 in test [3] was 27.8 µM (active); in test [4] it was 20 µM (active); in test [5], 15 µM (active); with CD40, CD40 (gene 958) it was 20 µM (active); in [7], 15.8 µM (active).
Turning to `CC(=O)[C@H]1CC[C@H]2[C@@H]3CCC4=CC(=O)CC[C@]4(C)[C@H]3CC[C@]12C`, the outcome in test [1], in test [2], in [3], in [4], in [5] and in [6] was inactive. Also, the AC50 in the test with CD38, CD38 (gene 952) is 25.7 µM (active); with CD40, CD40 (gene 958) it was 20 µM (active); in [7], 1.01 µM (active).
Take `CCOC(=O)C(C)Oc1ccc(Oc2cnc3cc(Cl)ccc3n2)cc1` (stereo not drawn): the AC50 in test [1] is 13.1 µM (active). For the same compound, the outcome in test [2] was “inactive”; in test [3], “inactive”; in [4], “inactive”; in test [5], “inactive”; with CD38, CD38 (gene 952), “inactive”; with CD40, CD40 (gene 958), “inactive”. In addition, the outcome was “inactive” in the test with CD69, CD69 (gene 969); “inactive” in test [6]; “inactive” in [7].
Take `c1ccc2[nH]c(-c3cscn3)nc2c1`: the outcome in test [1] was “inactive”; in test [2], “inactive”; in test [3], “inactive”; in [4] it was “inactive”; in test [5], “inactive”; in the test with CD38, CD38 (gene 952) it was “inactive”. The outcome with CD40, CD40 (gene 958) is “inactive”; with CD69, CD69 (gene 969) it was “inactive”; in test [6], “inactive”; in test [7] it was “inactive”.
With `CC(C)(C)[C@@H](O)[C@@H](Cc1ccc(Cl)cc1)n1cncn1`, the outcome was “inactive” in test [1]; “inactive” in test [2]; “inactive” in test [3]; “inactive” in [4]; “inactive” in test [5]; “inactive” with CD38, CD38 (gene 952). The outcome with CD40, CD40 (gene 958) was “inactive”; with CD69, CD69 (gene 969), “inactive”; in test [6] it was “inactive”. In addition, the AC50 in test [7] was 8.51 µM (active).
For `CCCOC(=O)NCCCN(C)C`, the outcome was “inactive” in [1]; “inactive” in [2]; “inactive” in test [3]; “inactive” in test [4]; “inactive” in test [5]; “inactive” in the test with CD38, CD38 (gene 952). Besides, the outcome with CD40, CD40 (gene 958) was “inactive”; with CD69, CD69 (gene 969), “inactive”; in [6], “inactive”; in test [7], “inactive”.
On to `C[C@]12C[C@H](O)[C@H]3[C@@H](CCC4=CC(=O)CC[C@@]43C)[C@@H]1CC[C@@H]2C(=O)CO`, for which the outcome in test [1] is “inactive”; in test [3] it was “inactive”; in test [4], “inactive”; in test [5], “inactive”; with CD38, CD38 (gene 952), “inactive”; in the test with CD40, CD40 (gene 958), “inactive”. The outcome in the test with CD69, CD69 (gene 969) is “inactive”; in test [6], “inactive”; in test [7], “inactive”.
In the case of `O=C(O)c1ccccc1`, the outcome was “inactive” in test [1]; “inactive” in test [2]; “inactive” in [3]; “inactive” in [4]; “inactive” in [5]; “inactive” with CD38, CD38 (gene 952). For the same compound, the outcome was “inactive” in the test with CD40, CD40 (gene 958); “inactive” with CD69, CD69 (gene 969); “inactive” in test [6]; “inactive” in test [7].
On to `CCCCOC(=O)[C@@H](C)Oc1ccc(Oc2ccc(C(F)(F)F)cn2)cc1`, for which the outcome is “inactive” in [1]; “inactive” in test [2]; “inactive” in test [3]; “inactive” in test [4]; “inactive” in test [5]; “inactive” in the test with CD38, CD38 (gene 952). For the same compound, the outcome was “inactive” with CD40, CD40 (gene 958); “inactive” with CD69, CD69 (gene 969); “inactive” in [6]; “inactive” in test [7].
In the case of `C#C[C@]1(O)CC[C@H]2[C@@H]3CCC4=CC(=O)CC[C@@H]4[C@H]3CC[C@@]21CC`, the AC50 in test [1] was 2.43 µM (active); in [2], 14.5 µM (active). For the same compound, the outcome in test [3] is “inactive”; in [4] it was “inactive”; in test [5] it was “inactive”; in the test with CD38, CD38 (gene 952), “inactive”; in the test with CD40, CD40 (gene 958) it was “inactive”; in the test with CD69, CD69 (gene 969), “inactive”. The outcome in test [6] and in [7] was inactive.

These data come from PubChem BioAssay (EPA / NIEHS).
